Shown are actives, neighbours in structure and some others; about 2.2% of the full set was active somewhere.
EBV LMP1 NFkB = inhibitors of Epstein-Barr LMP1-induced NF-kappaB reporter; LMP1-induced NF-kappaB luciferase reporter cells, luminescence; inhibition, % at 12.5 µM; 0.69% of 350,000 active; AID 504558; in the data active = inhibition above about 41%; inconclusive = no clear call, values can overlap the other calls;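 note: 0% = neutral control wells and 100% = reference inhibitor control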
PAX8 inh HTS = inhibitors of PAX8 transcriptional activity in RMG-I cells. RMG-I TPO-luciferase reporter, SteadyGlo, 24 h. inhibition, % at 12.6 µM. 1.2% of 360,000 active;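 active = mean replicate inhibition at least 60% with every replicate also reaching 60%; inconclusive = only one of the two criteria is met; inactive = mean below 60% and not all replicates reaching 60%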;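 note: luciferase light reporting Pax8 driven TPO promoter activity; plate controls were median of neutral control wells for no effect and mitoxantrone controls for full effect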
Shn3 inh set2 = Schnurri-3 reporter inhibition in Clone20 osteoblasts | Clone20 osteoblast Shn3 3'UTR firefly luciferase, 24 h | inhibition, % at 12.5 µM | 0.52% of 360,000 active | AID 588674;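 active = mean inhibition of at least 75% with every replicate also reaching 75%; inconclusive = mean inhibition at least 75% but some replicate below; inactive = mean inhibition below 75%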;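 note: 0% = median of neutral control wells and 100% = pilot-screen positive control compound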
LGR2 antag = Drosophila LGR2 receptor signaling inhibition | HEK293 LGR2, CRE-luciferase, bursicon-stimulated, 4 h | inhibition, % at 9.99 µM | 0.35% of 380,000 active;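 active = drop in luminescence signal, shown as inhibition above about 50% in the replicate tests, limit read from the data, passing the limit was not always enough; inconclusive = probably only some replicates passing the limit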;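 note: agonist challenge used bursicon conditioned medium at about half maximal strength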
MITF TRPM1 inh = MITF TRPM1 promoter inhibition in SK-MEL-5 cells. inhibition, % at 12.5 µM. SK-MEL-5 TRPM1 promoter luciferase, 24 h. 0.83% of 330,000 active. AID 488899;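 active = mean inhibition across replicates of 60% or more, whatever share of single replicates reaches that level; inconclusive = some that reach 60%, reason not given; inactive = mean inhibition across replicates below 60%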
EWS-Fli block = blocks EWS/Fli oncoprotein-driven transcription; 0.67% of 350,000 active; A673 NR0B1-luciferase reporter, viability-normalised; inhibition, % at 12.6 µM;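 active = mean inhibition of at least 50% after viability correction, with every replicate also passing that limit; inconclusive = mean reaches 50% but only one of two replicates passes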;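 note: firefly luciferase signal divided by Alamar Blue viability fluorescence both relative to DMSO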
* = called active by the depositor; ? = inconclusive; / = no result shown; ! = not confirmed by another sample.

SMILES | EBV LMP1 NFkB | PAX8 inh HTS | Shn3 inh set2 | LGR2 antag | MITF TRPM1 inh | EWS-Fli block
COC(=O)c1sc(NC(=O)c2ccncc2)nc1C | 3.7 | -4.2 | -10.4 | 1.3 | 6.3 | -5.0
CCC(=O)Nc1ccc2c(c1)OC[C@@H](C)N(Cc1nccs1)C[C@@H](C)[C@@H](OC)CN(C)C2=O | / | -0.3 | / | 22.0 | / | 10.8
COc1cc2c(cc1OC)-c1cc(Nc3ccc4c(c3)OCCO4)nc(=O)n1CC2 | 51.1* | / | 21.2 | / | -7.4 | /
C=CCN=c1scc(C)n1/N=C/c1ccc(O)c(O)c1 | -8.4 | -11.7 | 91.7* | -40.4 | -51.9 | -2.2
COC(=O)C1=C(C)N(Cc2ccccc2)C(=NCCc2cccnc2)N[C@H]1c1ccc(Br)cc1 | 3.7 | / | -84.9 | / | 78.0* | /
CC(C)NC(=O)Nc1ccc2c(c1)C(=O)N([C@@H](C)CO)C[C@@H](C)[C@H](CN(C)CC1CCCCC1)OCCCC[C@H](C)O2 | / | 5.6 | / | 7.5 | / | /
O=S(=O)(/N=S1\CC=CCN1S(=O)(=O)c1ccccc1)c1ccccc1 (configuration not stated) | -4.5 | 13.2 | 93.5* | / | -7.1 | -8.9
O=C(CCc1ccc(S(=O)(=O)NCc2ccccc2)cc1)NCc1cccnc1 | 1.2 | 127.3* | 18.5 | 0.6 | 0.5 | -2.7
COc1ccc(NC(=O)N[C@@H]2CC[C@@H](CCNC(=O)Cc3ccncc3)O[C@@H]2CO)cc1 | / | -14.6 | / | 3.7 | / | -194.7
O=C(Nc1cccc(Cl)c1)c1ccc2c(c1)SC1=NS(=O)(=O)CCN12 | 13.1 | 74.5* | -2.9 | 11.1 | 10.7 | 20.8
CCCC(=O)NC(c1ccc(OC)cc1)c1ccc2cccnc2c1O (configuration not stated) | 70.0* | 77.0* | 92.3* | 25.1 | 72.7* | 26.1
Cc1ccc(S(=O)(=O)Nc2ccc3c(c2)CC(=O)N([C@@H](C)CO)C[C@H](C)[C@@H](CN(C)Cc2ccc(Oc4ccccc4)cc2)O3)cc1 | / | 79.6* | / | 12.0 | / | 6.9
COc1ccc(S(=O)(=O)N2CCCCN3[C@H](C2)[C@H](c2ccc(C#CC(C)C)cc2)[C@@H]3CO)cc1 | / | 102.4* | / | 5.8 | / | 12.7
O=C(COc1ccc2c(c1)OCO2)Nc1nccs1 | 19.5 | -73.0 | 7.9 | 60.5* | -2.0 | 13.7
Nc1cc2ccncc2c2ccccc12 | 55.8* | -45.1 | 10.4 | 6.9 | -5.9 | 38.0
CCN(C(=O)CCN1C(=O)/C(=C/c2ccccc2)SC1=S)C1CCS(=O)(=O)C1 (configuration not stated) | 25.9 | 54.7 | -29.2 | 58.6* | 13.9 | -6.3
CNC(=O)c1cn2c3c(ccc(Cl)c3c1=O)OC(C)C2 (configuration not stated) | -3.9 | -8.6 | 11.4 | 14.9 | 14.9 | -17.9
COc1ccc2cc1Oc1ccc(cc1)C[C@H]1c3cc(c(OC)cc3CCN1C)Oc1c(OC)c(OC)cc3c1[C@H](C2)N(C)CC3 | -11.5 | 38.8 | 38.3 | / | 95.4* | 57.5*
CN(C)c1ccc(C=c2c3cc([N+](=O)[O-])ccc3n3c2cc(-c2ccccc2)[n+]3C)cc1 | 17.7 | 113.8* | 86.5* | 42.9 | 94.9* | 56.3*
O=C(/C=C/c1ccccc1)c1ccc2c(c1)OCCCCO2 | -45.4 | -145.0 | -70.6 | / | -92.4 | /
CC(C)C#Cc1cnc2c(c1)C(=O)N([C@H](C)CO)C[C@H](C)[C@H](CN(C)C(=O)Nc1ccccc1)O2 | / | / | / | 16.3 | / | -1.8
Cc1ccc(S(=O)(=O)Nc2ccc3c(c2)C(=O)N([C@@H](C)CO)C[C@@H](C)[C@H](CN(C)S(=O)(=O)c2cccs2)OCCCC[C@H](C)O3)cc1 | / | -17.2 | / | -16.3 | / | 4.9
O=C(CN1C(=O)c2ccccc2S1(=O)=O)Nc1ncc(Cl)cc1Cl | 41.2* | 39.1 | 38.9 | 69.2* | 37.9 | 58.2*
O=C(NC1CC1)c1ccc2c(c1)C1C3CCC(C3)C1C(c1ccccc1)N2 (configuration not stated) | 10.2 | 115.3* | 23.5 | 36.4 | 1.9 | -2.7
COc1ccc(NC(=O)N(C)C[C@@H]2Oc3ccc(NC(=O)Nc4ccc5c(c4)OCO5)cc3CC(=O)N([C@@H](C)CO)C[C@H]2C)cc1 | / | -24.2 | / | -4.1 | / | -7.3
SMILES | EBV LMP1 NFkB | PAX8 inh HTS | Shn3 inh set2 | LGR2 antag | MITF TRPM1 inh | EWS-Fli block
COc1ccc(NC(=O)Nc2ccc3c(c2)C(=O)N([C@H](C)CO)C[C@@H](C)[C@@H](CN(C)Cc2ccc(C(F)(F)F)cc2)OCCCC[C@@H](C)O3)cc1 | / | 44.2 | / | 15.5 | / | 3.6
CC(=O)N[C@H]1CC[C@H](CCNC(=O)C2CC2)O[C@@H]1CO | / | 9.8 | / | 0.7 | / | -2.2
CC(C)NC(=O)N(C)C[C@@H]1Oc2ccc(NC(=O)Nc3cccc4ccccc34)cc2CC(=O)N([C@H](C)CO)C[C@@H]1C | / | 5.2 | / | 17.3 | / | -2.2
O=C(Nc1ccccc1N1CCOCC1)c1ccc([N+](=O)[O-])s1 | -1.7 | 33.4 | 12.3 | 10.1 | 80.9* | 14.2
CC(C)NC(=O)N(C)C[C@H]1OCCCC[C@H](C)Oc2ccc(NC(=O)C3CCCCC3)cc2C(=O)N([C@H](C)CO)C[C@H]1C | / | -9.3 | / | -2.8 | / | /
CN[C@H]1CCc2cc(OC)c(OC)c(OC)c2-c2ccc(OC)c(=O)cc21 | -12.4 | 90.3* | -7.4 | 11.9 | 40.4 | 56.9*
O=C(CNc1ccc2ccccc2c1)N/N=C/c1ccc([N+](=O)[O-])o1 | -12.4 | 28.6 | 5.8 | / | 58.7 | 17.7
CCCC#Cc1ccc2c(c1)O[C@H](CN(C)Cc1ccccc1)[C@@H](C)CN([C@@H](C)CO)S2(=O)=O | / | 6.5 | / | 10.7 | / | 3.2
COc1ccc(CN2[C@H](CO)[C@H]3c4ccccc4NC[C@H]32)cc1 | / | 95.7* | / | 29.3 | / | 47.8
CC(=O)N1[C@H](C(=O)NCc2ccccc2Cl)[C@@H](CO)[C@@H]2Cn3c(ccc(-c4ccncc4)c3=O)[C@@H]21 | / | / | / | 2.0 | / | -6.6
O=C(C[C@@H]1C=C[C@@H](NC(=O)C2CCOCC2)[C@H](CO)O1)NCc1ccncc1 | / | 7.4 | / | 13.9 | / | -2.0
C[C@@H]1CCCCO[C@@H](CN(C)S(=O)(=O)c2ccc(Cl)cc2)[C@H](C)CN([C@H](C)CO)C(=O)c2cc(NS(=O)(=O)c3cccs3)ccc2O1 | / | 70.4* | / | 3.4 | / | 15.8
Cc1cccn2c(=O)c3cc(C(=O)NCCN4CCOCC4)c(=N)n(CCN4CCOCC4)c3nc12 | 2.2 | -13.4 | -1.6 | 0.2 | -14.2 | -1.8

Source: PubChem
